Measured values as given in PubChem BioAssay AID485353 (National Center for Advancing Translational Sciences (NCATS), 2010).
Among all 330,000 compounds or so, about 610 (0.18%) were called active. Inconclusive results (about 2%) are left out. This excerpt belongs to a sample that is enriched for actives. Unmarked numbers belong to inactive results. Calls come from the whole dose curve.

Assay: qHTS of Yeast-based Assay for SARS-CoV PLP; note: nearly all actives have a fitted effect of over 55% in size; for activity, positive = growth rescue: 0% is about no effect
Conditions: S. cerevisiae expressing SARS-CoV PLpro; Potency: growth rescue; series mostly up to 32.9 µM; activity, positive = growth rescue: at the top concentration
Potency is the fitted concentration of half-maximal effect.

SMILES | activity, positive = growth rescue | Potency
CCOC(=O)c1nn(-c2ccccc2F)c2nc(Nc3ccccc3)cc(=O)n12 | 19.8% | –
Cc1ccc(S(=O)Cc2ccc(C(=O)N3CCN(C4CCCCC4)CC3)o2)cc1 (stereo unspecified) | 2.29% | –
COc1ccc(NC(=O)CCS(=O)(=O)c2cc3c(cc2Cl)NC(=O)CO3)cc1OC | – | 10 µM (active)
COc1ccccc1C(=O)NN1C(=O)C2C3C=CC(O3)C2C1=O (stereo unspecified) | 4.73% | –
Cc1nc2ccc(C(=O)N/N=C/c3ccc(O)cc3)cc2[nH]1 | -3.37% | –
CCOC(=O)c1sc(/N=C/C2=C(O)CC(C)(C)CC2=O)c(C(=O)OCC)c1C | -0.745% | –
CC(=O)Nc1cccc2c1[n+]([O-])c(C)c(C)[n+]2[O-] | 2.81% | –
Cc1cc(NC(=O)CS(=O)(=O)c2cn(C)c3ccccc23)no1 | 4.32% | –
CC(C)CNC(=O)C1CCCN(S(=O)(=O)c2ccc(-n3cnnn3)cc2)C1 (stereo unspecified) | -2.95% | –
CC(=N\NC(=O)c1cc(Br)ccc1O)/C(=N/O)C(=O)Nc1ccccc1 | -5.47% | –
CC(C)Cc1nnc(NC(=O)CCC(=O)Nc2ccc3cn[nH]c3c2)s1 | -0.296% | –
O=C(Oc1cccc(N2C(=O)C3C4c5ccccc5C(c5ccccc54)C3C2=O)c1)c1ccco1 (stereo unspecified) | 17.8% | –
COc1ccc(NC(=O)CN(C)C(=O)c2ccc(NC3CC3)c([N+](=O)[O-])c2)cc1 | -10.9% | –
CN(c1ccc2nc3ccccc3c(=O)n2n1)C1CCCCC1 | -12.9% | –
O=C(c1ccco1)N1CCN(CC(=O)N(C2CCCCC2)C2CCS(=O)(=O)C2)CC1 (stereo unspecified) | 0.872% | –
CC(C)CC(=O)c1c[nH]c(C(=O)NCc2ccccc2)c1 | 0.742% | –
CCc1cccc2c(C#N)cn(CC(=O)N3CCOCC3)c12 | -8.07% | –
O=C(COC(=O)Cc1ccccc1F)NNC(=O)c1ccc(Cl)cc1 | 3.87% | –
COc1ccc(C)cc1NC(=O)CSc1ccc(Cl)cc1 | -14.2% | –
CCN1C(=O)[C@@H]2[C@@H](c3ccc(-c4ccccc4)cc3)N3CCCC[C@@]3(C(=O)OC)[C@@H]2C1=O | -2.04% | –
Cc1ccc(NC(=O)COc2ccc(-n3ccnc3)cc2)cc1Cl | -21.9% | –
CC(C)(Oc1ccc(Cl)cc1)C(=O)OCC(=O)NCCc1ccc(S(N)(=O)=O)cc1 | 2.28% | –

SMILES | activity, positive = growth rescue | Potency
Cc1cc(C)c2nc3nc(C)cc(C)c3c(N)c2c1 | -3.61% | –
COc1ccc(C(C(=O)NC(C)(C)C)N(Cc2ccc(F)cc2)C(=O)CCC(=O)Nc2cc(C)on2)cc1 (stereo unspecified) | 4.76% | –
CCOC(=O)c1c(N)sc2c1CCCC2=O | 0.263% | –
Cc1cc(C(=O)N/N=C/c2cc([N+](=O)[O-])cc(C)c2O)n[nH]1 | – | 4.47 µM (active)
CCOC(=O)C1C(=O)OC2(CCCC2)C1C(=O)OCC (stereo unspecified) | -2.52% | –
CC(C)/C=N/NC(=O)c1cc(Br)ccc1O | – | 10 µM (active)
CCOc1cccc(-c2nnc(SCC(=O)NC3CC3)n2C)c1 | -1.58% | –
CC(=O)c1cn(CCCCCCCCCCn2cc(C(C)=O)c(=O)[nH]c2=O)c(=O)[nH]c1=O | -0.869% | –
CN(C)c1ccc(C(=S)N2CCN(C(=S)Nc3ccc(Cl)cc3)CC2)cc1 | -2.17% | –
CN(C(=O)CN1C(=O)NC(C)(CCc2ccccc2)C1=O)c1ccccc1 (stereo unspecified) | -0.754% | –
CC(C)=C1C2CCC1C1C(=O)N(NC(=O)c3ccco3)C(=O)C21 (stereo unspecified) | – | 2.82 µM (active)
CCC(C)NC(=O)C1CCCN(C(=O)NC2CCCCC2)C1 (stereo unspecified) | 2.48% | –
Cc1ccc(C(=O)COC(=O)CCN2C(=O)C3C4CCC(C4)C3C2=O)cc1C (stereo unspecified) | -3.46% | –
CC(=O)c1ccc(NC(=O)C2CC(=O)Nc3nc4ccccc4n32)cc1 (stereo unspecified) | 0.911% | –
Cc1cccc(N=C2NC(=O)/C(=C/c3cn(C)c4ccccc34)S2)c1 | – | 15.8 µM (active)
Cc1c2cnn(-c3ccccc3)c(=O)c2c(C)n1CCCC(=O)N1CCN(C)CC1 | -4.01% | –
CN(C(=O)COC(=O)CCCc1c[nH]c2ccccc12)c1c(N)n(Cc2ccccc2)c(=O)[nH]c1=O | 2.28% [at 6.58 µM] | –
O=C(CSC(=S)N1CCOCC1)c1ccccc1 | -10.4% | –
COc1ccc(CNC(=O)C(=O)NCC2OCCN2C(=O)c2ccc(OC)cc2)cc1 (stereo unspecified) | -2.26% | –
CCc1nccn1CCC(=O)N1CCCC(N2CCN(c3ccccc3F)CC2)C1 (stereo unspecified) | 5.56% | –
Cc1nc2ccccc2n1C(=O)N1CCOCC1 | 20.8% | –
COc1ccc(-c2[nH]ncc2/C=N/NC(=O)c2cc(Br)ccc2O)c(OC)c1 | 26.5% | –

SMILES | activity, positive = growth rescue | Potency
Cc1ccccc1Cn1nc(C)c(NC(=O)C(F)(F)F)c1C | 18.9% | –
O=C(NN1C(=O)C2C(C1=O)C1C=CC2C12CC2)c1ccccc1Cl (stereo unspecified) | 0.328% | –
Cc1cc(OC(=O)c2ccccc2Cl)ccc1N1C(=O)CCC1=O | -1.19% | –
CC(=O)NC(c1cccs1)c1cc(Br)c2cccnc2c1O (stereo unspecified) | -0.691% | –
CCCN(CC1CC1)C(=S)NC(=O)c1ccccc1Br | 9.93% | –
CCN(CC)S(=O)(=O)c1ccc2nc(CSc3nnnn3-c3ccc(O)cc3)[nH]c2c1 | 3.58% | –
Cn1c(SCC(=O)NC2CCCCC2)nnc1-c1ccc(N)cc1 | 0.0296% | –
O=C(CCN1C(=O)C2C3C=CC(C3)C2C1=O)Oc1ccc2ccccc2c1 (stereo unspecified) | 0.162% | –
CC1CN(S(=O)(=O)c2ccccc2)C(C)CN1S(=O)(=O)c1ccccc1 (stereo unspecified) | 7.74% | –
O=C(CC1CCCCC1)NCc1ccco1 | -0.144% | –
CC(NC(=S)Nc1ccccc1)C1COc2ccccc2O1 (stereo unspecified) | – | 10 µM (active)
O=C(OCc1cn(-c2ccc(Cl)c(Cl)c2)nn1)c1ccccc1Cl | -2.52% | –
O=C(N/N=C/c1cc([N+](=O)[O-])ccc1O)/C(=C\c1cccs1)NC(=O)c1ccccc1 | – | 3.98 µM (active)
COC(=O)C1(C)NC(c2ccc(C)cc2)C2C(=O)N(c3ccc(F)cc3)C(=O)C21 (stereo unspecified) | 5.13% | –
CCOC(=O)N1CCN(C(c2cccnc2)c2ccc3cccnc3c2O)CC1 (stereo unspecified) | – | 11.2 µM (active)
CC[C@]12c3[nH]c4cc(CCC(=O)N(C)C)ccc4c3CCN1C(=O)[C@@H](CC(=O)NCCCN(C)C)C[C@@H]2C(=O)N1CCN(C(=O)c2ccco2)CC1 | 14.8% | –
O=C(NC1CCN(S(=O)(=O)c2ccc(F)cc2)CC1)c1ccccc1 | 0.666% | –
CC(C#N)OC(=O)c1cccnc1SCC(=O)Nc1ccc2c(c1)OCO2 (stereo unspecified) | -0.388% | –
S=c1[nH]nc(-c2cccs2)n1/N=C/c1cn(-c2ccccc2)nc1-c1ccc(Cl)cc1 | 1.04% | –
CC(=O)N1N=C(c2ccncc2)OC1(Cc1ccccc1)Cc1ccccc1 | 0.466% | –
CCN(C(=O)c1ccc(Br)cc1)c1ccccc1 | -0.842% | –
CCOC(=O)N1CCN(C(=O)COC(=O)c2cccc(S(C)(=O)=O)c2)CC1 | -2.34% | –
